# In PubChem BioAssay (Tox21):
# Values without a mark were called inactive. Where a call stands in place of a potency, no number is given. Active and inactive are the calls of the source. Unless noted, calls follow the shape of the full dose curve.
# Target: Estrogen receptor (Homo sapiens) (UniProt P03372)
# Test: qHTS assay to identify small molecule antagonists of the estrogen receptor alpha (ER-alpha) signaling pathway (AID 743069; active = well fitted curve in the direction sought with a large enough effect in the signal ratio in the repeat runs, not every such curve was filed as active; inconclusive = weak or mixed curves, or effect the other way; inactive = no such curve, though single readings can be large or run the other way; the % refers to the signal ratio)
# Details: HEK293 ER-alpha-UAS-bla, beta-lactamase ratio, antagonist mode; series mostly up to 69.4 µM
# Method in brief: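 Compound effects are measured against 17beta-estradiol stimulation in HEK293 cells with a UAS-controlled beta-lactamase reporter for ER-alpha. Exposure lasts 18 hr at 37C; LiveBLAzer B/G FRET substrate follows for 2 hr at room temperature.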
# Potency is read from the fitted curve at half-maximal effect.
# Sequence of Estrogen receptor (Homo sapiens) (P03372 whole entry, looked up): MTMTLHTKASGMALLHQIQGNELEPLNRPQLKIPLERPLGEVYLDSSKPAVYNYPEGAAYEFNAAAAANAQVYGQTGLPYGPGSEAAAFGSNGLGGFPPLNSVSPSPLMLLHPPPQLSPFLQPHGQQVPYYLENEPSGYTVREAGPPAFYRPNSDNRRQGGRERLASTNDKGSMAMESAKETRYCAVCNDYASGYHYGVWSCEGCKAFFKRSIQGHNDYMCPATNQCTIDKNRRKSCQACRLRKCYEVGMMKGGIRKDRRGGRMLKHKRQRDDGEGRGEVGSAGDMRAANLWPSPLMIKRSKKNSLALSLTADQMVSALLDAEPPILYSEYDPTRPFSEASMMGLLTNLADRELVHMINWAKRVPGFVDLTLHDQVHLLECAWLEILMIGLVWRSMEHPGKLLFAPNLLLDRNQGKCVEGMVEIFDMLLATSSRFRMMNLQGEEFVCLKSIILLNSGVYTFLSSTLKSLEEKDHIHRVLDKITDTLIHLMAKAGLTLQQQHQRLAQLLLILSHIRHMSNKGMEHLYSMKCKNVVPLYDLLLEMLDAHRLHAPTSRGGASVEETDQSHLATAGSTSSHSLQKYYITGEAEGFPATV
row,Structure (SMILES),Potency
1,ClCBr,inactive
2,O.O.O.O=C([O-])[C@H]([O-])[C@@H]([O-])C(=O)[O-].O=C([O-])[C@H]([O-])[C@@H]([O-])C(=O)[O-].[K+].[K+].[Sb+3].[Sb+3],17.5 µM [inhibitor] (active)
3,Cc1cccc(Cc2cnc[nH]2)c1C,inactive
4,COC(=O)C(C)N(C(=O)c1ccco1)c1c(C)cccc1C (configuration not stated),inactive
5,OCC(Br)CBr (configuration not stated),inactive
6,Cc1ccc2cc3c(ccc4ccccc43)c3c2c1CC3,inactive
7,Cc1cc2c3c(c1)C(c1ccccc1)=N[C@@H](NC(=O)c1ccncc1)C(=O)N3CC2,inactive
8,c1ccc(Nc2ccc(Nc3ccccc3)cc2)cc1,1.73 µM [inconclusive] (active)
9,BrCC(Br)(Br)Br,inactive
10,CCC[CH2][Sn]([CH2]CCC)([O]C(C)=O)[O]C(C)=O,31.2 µM [inconclusive] (active)
11,c1ccc(N=NNc2ccccc2)cc1,21.9 µM [inhibitor] (active)

# Test system: not listed separately
# Test: qHTS assay to identify small molecule antagonists of the estrogen receptor alpha (ER-alpha) signaling pathway - cell viability counter screen (AID 743074);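 also: HEK293 cells carrying ER-alpha-UAS-bla reporter stimulated with 17beta-estradiol; nearly all actives have a fitted effect of over 45% in size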
# Details: ERalpha-bla HEK293 viability, CellTiter-Glo luminescence, 18 h; series mostly up to 69.4 µM
Structure (SMILES),"activity, negative = cytotoxicity",Potency
Clc1c(Cl)c(Cl)c(Cl)c(Cl)c1Cl,18.2% [at 6.72 µM],
O.O.O.O.O.O.O=S(=O)([O-])[O-].[Ni+2],,inactive
CC(=O)[O-].CC(=O)[O-].O.O.O.[Pb+2],,inactive
CN1C(=O)[C@@H](NC(=O)c2cc3ccccc3[nH]2)N=C(c2ccccc2)c2ccccc21,,inactive
Oc1cc(Cl)cc(Cl)c1,,inactive
Cc1c([N+](=O)[O-])cc2c(c1[N+](=O)[O-])C(C)(C)CC2(C)C,,inactive
CC(=O)[O-].CC(=O)[O-].CC(=O)[O-].[Sb+3],16.3% [at 6.72 µM],
ClCBr,,inactive
O.O.O.O=C([O-])[C@H]([O-])[C@@H]([O-])C(=O)[O-].O=C([O-])[C@H]([O-])[C@@H]([O-])C(=O)[O-].[K+].[K+].[Sb+3].[Sb+3],,inactive
Cc1ccn2nc(S(=O)(=O)Nc3c(F)cccc3F)nc2n1,,inactive
CC(=O)O.CC(=O)O.CC(=O)O.CC(=O)O.CC(=O)O.CC(=O)O.CC(=O)O.O.O.[Cr].[Cr].[Cr],,inactive
CCCC[N+]1(C)CCCC1 (tested in a mixture with another compound),,inactive
CC(=O)[O][Sn]([c]1ccccc1)([c]1ccccc1)[c]1ccccc1,,195 nM (active)
Nc1c(Cl)c(Cl)c(Cl)c(Cl)c1Cl,,inactive
CCCCC(CC)COC(=O)OOC(C)(C)C (configuration not stated),,inactive
CC(=O)[O-].CC(=O)[O-].CC(=O)[O-].[Cr+3],,inactive

Structure (SMILES),"activity, negative = cytotoxicity",Potency
COC(=O)C(C)N(C(=O)c1ccco1)c1c(C)cccc1C (configuration not stated),,inactive
OCC(Br)CBr (configuration not stated),,inactive
CCCN,,inactive
O=C1C[C@@H]2OCC=C3CN4CC[C@]56c7ccccc7N1[C@H]5[C@H]2[C@H]3C[C@H]46,,inactive
Cc1ccc2cc3c(ccc4ccccc43)c3c2c1CC3,,inactive
COP(=S)(OC)Oc1nc(Cl)c(Cl)cc1Cl,,inactive
c1ccc(Nc2ccc(Nc3ccccc3)cc2)cc1,,inactive
Oc1ccc2[nH]cc(CCCCN3CC=C(c4ccccc4)CC3)c2c1,,inactive
CCCCn1cc[n+](C)c1 (tested in a mixture with another compound),,inactive
O=[N+]([O-])c1cccc2cccc([N+](=O)[O-])c12,,inactive
COP(=S)(OC)Oc1ccc([N+](=O)[O-])c(C)c1,,inactive
CC(O)C(=O)[O][Hg][c]1ccccc1 (configuration not stated),,5490 nM (active)
BrCC(Br)(Br)Br,,inactive
CCC[CH2][Sn]([CH2]CCC)([O]C(C)=O)[O]C(C)=O,,inactive
c1ccc(N=NNc2ccccc2)cc1,,inactive
